MazF activator = MazEF (E. coli) toxin RNase activation; P0AE70; FAM/BHQ RNA-DNA oligo cleavage fluorescence, 5 h; activation, % at 20 µM; 350,000 tested, 0.32% active; AID 504720; in the data active = activation above about 50%
Target sequence (P0AE70 whole entry, looked up): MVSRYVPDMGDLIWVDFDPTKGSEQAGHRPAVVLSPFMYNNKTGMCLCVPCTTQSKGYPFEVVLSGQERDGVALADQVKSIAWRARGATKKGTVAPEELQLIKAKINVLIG
PriA SSB inh = blocks PriA binding to SSB C-terminal tail. 430,000 tested, 0.6% active. inhibition, % at 33 µM. AlphaScreen SSBct-PriA binding, biotinylated peptide; in the data active = inhibition mostly above about 37%, no sharp cut-off; inactive = mostly below about 20%
Autofluor counter = counter-screen for toxin protease inhibitors: compound fluorescence; compound autofluorescence counterscreen, microsphere flow cytometry; active compounds read high; fluorescence intensity (test concentration not listed); 360,000 tested, 3.1% active; AID 624483; in the data active = fluorescence intensity above about 16000; inconclusive = no clear call, values can overlap the other calls
BoNT-A LC inh2 = BoNT A light chain protease inhibition; multiplex microsphere protease substrate cleavage, flow cytometry; inhibition, % at 10 µM; 360,000 tested, 0.17% active; AID 588499
Anthrax LF prot = blocks Bacillus anthracis lethal factor protease. 360,000 tested, 0.12% active. multiplex microsphere protease cleavage assay, LF. inhibition, % at 10 µM. P15917
BoNT F protease = inhibitors of Botulinum neurotoxin F light chain protease. Multiplex microsphere protease cleavage assay, flow cytometry. inhibition, % at 10 µM. 360,000 tested, 0.22% active. AID 588497; in the data active = inhibition above about 35%, passing the limit was not always enough; inconclusive = no clear call, values can overlap the other calls
BoNTA LC inh 1 = blocks botulinum neurotoxin A light chain protease | multiplex microsphere protease assay, flow cytometry | AID 602139 | shares compounds with BoNT F protease | 720 tested, 3% active | inhibition, % at 10 µM; in the data active = inhibition above about 32%
BoNTF LC inh 1 = BoNT/F light chain protease inhibition; shares compounds with BoNT F protease; multiplex microsphere protease cleavage assay, flow cytometry; inhibition, % at 10 µM; 720 tested, under 10 active; AID 602140; call rule not given here
LF protease CP1 = Bacillus anthracis lethal factor protease inhibition | shares compounds with BoNT F protease | multiplex microsphere protease cleavage assay, LF | inhibition, % at 10 µM | 720 tested, under 10 active; call rule not given here
Hits are given with their value; . = inactive; ? = inconclusive; / = not tested or not shown. This is a sample that favours compounds with a hit; in the whole collection about 3.3% have one here. Cut-off read from the data, not from the text of the source, unless noted: active = inhibition above about 30%; inconclusive = no clear call, values can overlap the other calls; inactive = below that.

SMILES	MazF activator	PriA SSB inh	Autofluor counter	BoNT-A LC inh2	Anthrax LF prot	BoNT F protease	BoNTA LC inh 1	BoNTF LC inh 1	LF protease CP1
O=C(Nc1ccc2c(c1)OCCO2)C1CCN(c2ccc(-n3cncn3)nn2)CC1	/	.	/	/	/	/	/	/	/
Cc1cccc2cc(C(c3nnnn3C3CCCC3)N3CCOCC3)c(=O)[nH]c12 (centres undefined)	.	.	21873	?	.	.	.	.	.
Oc1ccccc1-c1nnc(-c2ccc(C(F)(F)F)cc2)o1	.	.	.	.	.	35.2	.	.	.
COc1cccc(/C=C/c2ccncc2)c1OC	.	.	.	.	.	.	.	.	.
O=C(NCC(=O)N1CCCC1)c1ccc(Cl)cc1	.	.	.	.	31.3	.	.	.	.
CCOC(=O)CCCCC(=O)c1[nH]c(=O)[nH]c1CSCCO	.	.	.	.	.	64.5	.	.	.
COc1ccccc1S(=O)(=O)NCCc1cc(C)no1	/	.	/	/	/	/	/	/	/
N#Cc1nc(Cc2ccccc2)oc1N1CCCC1	.	.	.	.	.	.	/	/	/
Cc1ccc(-n2nc3c(c2N)CSC3)cc1	/	.	/	/	/	/	/	/	/
O=C1Nc2c(c(=O)[nH]c(=O)n2Cc2ccccc2)C1(NS(=O)(=O)c1ccccc1)C(F)(F)F (centres undefined)	.	.	.	.	.	.	/	/	/
Cc1cc(C)c2cc(CN(CCN3CCCC3)C(=O)Nc3ccc(F)cc3)c(=O)[nH]c2c1	.	.	.	.	.	61.8	.	.	.
COc1cc(Cn2cc(CC(=O)NCc3ccco3)c3ccccc32)cc(OC)c1	/	.	/	/	/	/	/	/	/
CCN(CC)c1nc(C(N)=O)cc(-c2ccccc2)n1	.	.	.	.	.	.	/	/	/
Cc1nn(Cc2ccc(Cl)cc2)c(=O)n1N(C)c1ncc(C(F)(F)F)cc1Cl	.	.	.	.	.	.	/	/	/
COc1ccc2c(c1)CC(C)C/C2=N\NC(=O)c1ccco1 (centres undefined)	.	/	.	.	.	.	/	/	/
COc1cc2nc(/C=C/c3ccc(N(C)C)cc3)sc2cc1SC	.	.	.	39.4	.	.	.	.	.
COc1ccc(C2=NOC(C(=O)NCc3ccccn3)C2)cc1 (centres undefined)	.	.	.	.	.	72.2	.	.	.
COc1ccc(C(=O)NCCn2ccc3ccccc32)cc1OC	.	.	.	.	.	.	.	.	.
CCOc1ccc(NC(=O)c2ccc(Cl)c(NC(=O)c3ccco3)c2)cc1	.	.	.	.	.	37.8	.	.	.
CCCOc1ccc(-c2nc(C#N)c(NCCCn3ccnc3)o2)cc1	.	.	?	58.2	.	57.7	.	.	.
CCC(=O)NCc1ccc2[nH]c(C)cc2c1	.	.	.	.	.	.	.	.	.
Cc1cc(C)c2cc(C(c3nnnn3C3CCCC3)N3CCOCC3)c(=O)[nH]c2c1 (centres undefined)	.	.	.	.	.	.	.	.	.
COc1ccc(-c2ncc3ccccn23)cc1OC	.	.	.	.	.	.	.	.	.
Nc1c(C(=O)Nc2nc3ccccc3s2)sc2nc(-c3cccs3)ccc12	.	.	.	50.3	.	.	.	.	.
CN(C)c1cccc(C(=O)NCCCn2ccc3ccccc32)c1	.	.	.	.	.	.	.	.	.
SMILES	MazF activator	PriA SSB inh	Autofluor counter	BoNT-A LC inh2	Anthrax LF prot	BoNT F protease	BoNTA LC inh 1	BoNTF LC inh 1	LF protease CP1
Clc1ccccc1N1CCN(Cc2ccco2)CC1	.	.	.	.	.	50.3	.	.	.
Clc1ccccc1CSc1nnc(-c2ccncc2)o1	.	.	.	.	.	.	/	/	/
COc1cc(OC)cc(C(=O)NCCn2ccc3ccccc32)c1	.	.	.	.	.	.	.	.	.
COCC(C)NS(=O)(=O)c1ccc(C(=O)NCCCn2ccc3ccccc32)cc1 (centres undefined)	.	.	.	.	.	.	.	.	.
CCC1(C)Cc2c(C#N)c(SC)nc(N3CCOCC3)c2CO1 (centres undefined)	.	.	.	.	32.1	?	.	.	.
O=C(CCSc1ccccn1)Nc1ccc(Br)cc1	.	.	.	.	.	47.2	.	.	.
O=S(=O)(Nc1cccc(-c2nc3cccnc3s2)c1)c1cccc(F)c1	/	.	/	/	/	/	/	/	/
CCc1ccc(C(=O)CN2C(=O)C(C)N(c3ccc(C)cc3)C2=O)cc1 (centres undefined)	.	.	.	.	.	49.9	.	.	.
O=C(NC1CCCCC1)N1CCCC(c2nc3ccccc3[nH]2)C1 (centres undefined)	.	.	.	.	.	.	/	/	/
CC1(C)Cc2c(C#N)c(SCC(=O)c3ccccc3)nc(N3CCOCC3)c2CS1	.	.	.	.	.	36.8	.	.	.
COc1ccccc1N1C(=O)CC(N2CCN(c3ccc(F)cc3)CC2)C1=O (centres undefined)	.	.	.	.	.	40.5	.	.	.
O=C(CCC(=O)N1CCN(c2ccc(F)cc2)CC1)N1CCN(c2ccc(F)cc2)CC1	.	.	.	.	.	41.0	.	.	.
COc1ccc(N2C(=O)C3CCCN3C2c2ccccc2)cc1Cl (centres undefined)	.	.	.	.	.	53.3	.	.	.
Cc1ccc(NC(=O)CCCCCC2NC(=O)NC2C)cc1 (centres undefined)	.	.	.	.	.	71.4	.	.	.
COc1ccc([C@@H](O)[C@@H](N)c2ccccc2)cc1	.	.	.	.	38.4	?	.	.	.
CC(=O)NCCC(=O)N1CCCC(N2CCN(c3cccc(Cl)c3)CC2)C1 (centres undefined)	.	.	.	.	.	41.7	.	.	.
Cc1ccc(Cn2cc(SCCNC(=O)C(=O)c3c(C)[nH]c4ccccc34)c3ccccc32)cc1	/	.	/	/	/	/	/	/	/
COc1ccc2nc(C)cc(N3CCN(c4ccccc4)CC3)c2c1	.	.	.	.	.	.	/	/	/
O=C(Cn1nc(-n2cccn2)ccc1=O)Nc1ccc2c(c1)Cc1ccccc1-2	/	.	/	/	/	/	/	/	/
CCOc1ccccc1C1C(C#N)=C(N)Oc2cc(C)n(Cc3ccccn3)c(=O)c21 (centres undefined)	.	.	?	?	?	?	/	/	/
CCOC(=O)CC(=O)CSc1ncc(C(=O)OCC)c(N)n1	.	.	.	.	50.3	134.1	.	.	.
CCn1ccnc1CN1CCN(CC=C(C)C)C(CCO)C1 (centres undefined)	.	.	.	.	.	47.9	.	.	.
COC(=O)c1ccc(COc2coc(CN3CCN(c4ccccc4F)CC3)cc2=O)o1	/	.	/	/	/	/	/	/	/
CCOc1ccc(CN)cn1	/	.	/	/	/	/	/	/	/
O=C(NCCn1ncccc1=O)c1ccc(F)cc1F	/	.	/	/	/	/	/	/	/
COC(=O)[C@@H](NC(=O)NCCC1=CCCCC1)C(C)C	.	.	.	?	.	?	/	/	/
Clc1ccc(-c2ncc3ccccn23)cc1	.	.	.	51.0	.	.	.	.	.
